Compound activity: PubChem BioAssay, National Center for Advancing Translational Sciences (NCATS)
SARS PLpro yeast – blocks SARS-CoV papain-like protease in a yeast assay | Potency, µM (doses to about 32.9 µM), without a hit: top-dose activity, positive = growth rescue, actives largely listed as activators | S. cerevisiae expressing SARS-CoV PLpro, growth rescue | AID 485353 | 330,000 tested, 0.19% active; further: 0% is about no effect; nearly all actives have a fitted effect of over 55% in size
NS1 function inh – inhibitors of influenza NS1 protein function; Potency, µM (doses to about 46.1 µM), for inactives: top-dose activity, positive = more growth; 270,000 tested, 0.4% active; AID 2326; further: actives are rising curves; nearly all actives have a fitted effect of over 50% in size
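Growth recovery, yeast-based: influenza A NS1 expressed in S. cerevisiae causes slow growth, and suppressors are detected by OD600. The parent strain without NS1 is used as positive control.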
Pf growth 96h – inhibits malaria parasite growth, 96 h. P. falciparum luciferase reporter growth, 96 h. 320,000 tested, 6.9% active. Potency, µM (top dose mostly 28.7 µM), without a hit: at the highest dose activity change, negative = inhibition, most hits filed as inhibitors; active means well fitted inhibition curve with a large enough effect; inconclusive means small, poorly fitted or top-dose-only effect, or another doubt; inactive means no such curve, though single readings can be large or run the other way; further: on the % scale 0 is the no-effect control and ±100 the full control effect
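P. falciparum expressing integrated firefly luciferase, in erythrocytes at 2% hematocrit, 0.05% parasitemia, incubated with compounds 96 h at 37 C, 5% CO2. Growth inhibition read as loss of luminescence; two-generation exposure targets delayed-death apicoplast inhibitors.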
Pf growth 48h – inhibits P. falciparum growth in the first generation, 48 h. 310,000 tested, 5.9% active. P. falciparum luciferase growth in erythrocytes, 48 h. Potency, µM (top dose mostly 28.7 µM), for the others: top-dose activity change, negative = inhibition, usual class: inhibitors. AID 504832; active means well fitted inhibition curve with a large enough effect; inconclusive means small, poorly fitted or top-dose-only effect, or another doubt; inactive means no such curve, though single readings can be large or run the other way; further: on the % scale 0 is the no-effect control and ±100 the full control effect
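Read-out is firefly luciferase luminescence from an integrated reporter in P. falciparum, so falling signal marks reduced parasite growth. Infected erythrocytes were at 2% hematocrit and 0.1% parasitemia (final) in Albumax-supplemented RPMI 1640.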
The depositor's hits bear a star; ? = inconclusive; / = not tested or not shown. In the library only some 10% were active in any assay of this set; here they are far more common. Unless noted, the call rests on the fitted dose curve. Potency means the concentration at half of the fitted maximal effect.

SMILES | SARS PLpro yeast | NS1 function inh | Pf growth 96h | Pf growth 48h
CCc1cccc(NC(=O)C2CCCN(S(=O)(=O)c3cccnc3)C2)c1 (stereo not drawn) | -3% | 10% | ? | ?
CC(=O)Nc1cccc(NC(=O)c2cccc(S(=O)(=O)N3CCN(Cc4ccccc4)CC3)c2)c1 | 7% | / | 10µM* | 10µM*
Cc1ccc(Cn2cc(S(=O)(=O)c3ccc(C(C)C)cc3)c(=O)c3cc4c(cc32)OCO4)cc1 | -11% | ? | 3.3µM* | 9.3µM*
COc1ccc2c(CC(=O)Nc3cccc(S(=O)(=O)N4CCOCC4)c3)coc2c1 | -6% | 14% | 2.3µM* | ?
Cc1cccc(N2CC(C(=O)NCc3ccco3)CC2=O)c1C (stereo not drawn) | 0% | / | -14% | -15%
CCCCNC(=O)C(CC)(ONc1ccccc1C(F)(F)F)c1ccccc1 (stereo not drawn) | -3% | / | ? | 13µM*
O=C1CC(N(CCc2ccccc2)C(=S)Nc2ccccc2)C(=O)N1c1ccccc1 (stereo not drawn) | 1% | 29% | 3.3µM* | ?
Cc1nn(C(C)C(=O)NCCN2CCCC2)c(=O)c2c1sc1ccccc12 (stereo not drawn) | -7% | 12% | ? | -5%
Fc1ccccc1Cn1c2[n+](c3ccc(C(F)(F)F)cc31)CCCCC2 | -2% | / | 2.3µM* | ?
COc1ccc(C(=O)/C=C/c2ccccc2)c(O)c1 | -14% | -14% | 53% | 34%
CC(C(=O)OCC(=O)c1ccc([N+](=O)[O-])cc1)N1C(=O)C2C3CCC(C3)C2C1=O (stereo not drawn) | 0% | / | 10µM* | 53%
O=C(c1cc2cc(F)ccc2[nH]1)N(Cc1cccnc1)CC1CCCN(C2CCCCC2)C1 (stereo not drawn) | -8% | -4% | ? | 2.6µM*
O=C(O)C(Cc1ccccc1)Nc1ccc([N+](=O)[O-])cc1[N+](=O)[O-] (stereo not drawn) | 1% | -20% | 6.6µM* | ?
COc1ccccc1CN1CC(C(=O)N2CCOCC2)CCC1=O (stereo not drawn) | 3% | 3% | -2% | 16%
COc1ccccc1NS(=O)(=O)c1cc(NC(=O)c2sccc2C)ccc1N1CCOCC1 | 2% | -17% | 12µM* | ?
Cc1ccc(S(=O)(=O)NC(C(=O)OCC(=O)NC2CCS(=O)(=O)C2)C(C)C)cc1 (stereo not drawn) | 8% | -1% | 10µM* | 14%
O=C(CSc1nnc2c(Cl)cc(C(F)(F)F)cn12)NCc1ccc(F)cc1 | -1% | 16% | 8.3µM* | ?
CCOc1cc(N2CCOCC2)c(OCC)cc1NC(=O)Cc1ccccc1 | 1% | 1% | ? | ?
C[C@@H]1NC(=O)N(c2ccc(F)cc2)C1=O | -3% | 3% | 33% | 29%
COc1ccc(S(=O)(=O)N2CCN(C(=O)CN3C(=O)NC(C)(c4ccc5ccccc5c4)C3=O)CC2)cc1 (stereo not drawn) | -11% | / | ? | ?
CN(C)C(=O)/C(=C\c1ccc(-c2cccc([N+](=O)[O-])c2)o1)NC(=O)c1ccccc1 | -4% | / | -20% | ?
COc1cccc(O)c1CN1CCC(C(=O)Nc2ccc(Oc3cccnc3)cc2)CC1 | 3% | 15% | 11% | ?
CCCCCCCNC1=CC(=O)CC(c2ccccc2)C1 (stereo not drawn) | 14% | -12% | ? | 9.3µM*
COC(=O)C1=CN(CC2CCCO2)C=C(C(=O)OC)C1c1cc(OC)c(OC)c(OC)c1 (stereo not drawn) | / | -3% | 4.1µM* | ?
O=Cc1ccc(OCC(=O)N2CCOCC2)cc1 | 0% | -2% | 10% | 35%
SMILES | SARS PLpro yeast | NS1 function inh | Pf growth 96h | Pf growth 48h
CC(=O)Nc1ccc(NC(=O)CSc2n[nH]c(-c3cccs3)n2)cc1 | -3% | / | -3% | 43%
Cc1cc(S(=O)(=O)NCc2ccco2)c(C)s1 | 1% | 5% | 7.4µM* | 5%
Cc1nc(N2CCN(Cc3nc4ccccc4[nH]3)CC2)c2oc3ccccc3c2n1 | -4% | -94% | 5.9µM* | ?
Cc1cccc(C(=O)N[C@H](C(=O)Nc2ccc(C)c(S(=O)(=O)N3CCOCC3)c2)C(C)C)c1 | 12% | / | / | /
COc1ccc(N2CCN(c3oc(COc4ccc(Cl)cc4)nc3C#N)CC2)cc1 | -11% | 14% | ? | ?
O=C(NCC(c1ccco1)N1CCc2ccccc21)c1ccccc1 (stereo not drawn) | 2% | / | ? | ?
COCCN(C(=O)c1cccc(-n2cnnn2)c1)c1c(N)n(CC(C)C)c(=O)[nH]c1=O | / | / | 8% | -5%
CCN(CC)C(=O)CSc1nc(-c2ccccc2)cc(=O)[nH]1 | 1% | 4% | 13% | 27%
O=C1CNC(=O)N1CC(O)Cn1c2ccccc2c2ccccc21 (stereo not drawn) | 4% | -1% | 55% | 13%
CN1CCN(C(c2ccccc2)c2ccccc2)CC1 | / | / | 6% | ?
CCOC(=O)c1sc(NC(=O)CSc2nc3c(c(=O)n2-c2ccc(F)cc2)SCC3)c(C(=O)OCC)c1C | -16% | 8% | 2.9µM* | 2.6µM*
